The source made the active and inactive calls.
How the values were obtained:
[1] = anti-His antibody binders, primary screen, artefact control for SMM control protein annotation, biochemical, small-molecule microarray, 635 nm fluorescence (AID 1128); conditions: anti-His Alexa647 antibody binding, higher = more signal;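 further: score merges feature fluorescence with signal-to-noise for each printed compound spot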
[2] = tested on: Human papillomavirus type 1a E7 protein (residues 1-88); test: HPV1a E7 small-molecule binders, primary screen, biochemical, small-molecule microarray, residues 1-88, 635 nm (AID 1129); conditions: small-molecule microarray binding, fluorescence 635 nm; higher = more signal
[3] = target: Focal adhesion kinase 1 (Homo sapiens) (UniProt Q05397); test: small-molecule microarray binders of FAK, primary screen, biochemical, 635/667 nm fluorescence, BSA, DTT (AID 1130); conditions: PTK2 binding, 635 nm fluorescence, higher = more signal;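 further: composite of spot emission at 667 nm and signal to noise over triplicate slides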
[4] = tested on: Fibrinogen (Alexa647-labelled); test: fibrinogen binders on compound microarrays, profiling panel, artefact control for SMM control-protein annotation, biochemical, small-molecule microarray, 635/667 nm fluorescence (AID 1131); conditions: fibrinogen-A647 binding fluorescence, higher = more signal;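 further: z-score merges 667 nm fluorescence with per-spot signal-to-noise over triplicate slides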
[5] = target: Follistatin (Homo sapiens) (UniProt P19883); test: follistatin binders on small-molecule microarrays, primary screen, biochemical, small-molecule microarray, 635/667 nm fluorescence (AID 1132); conditions: FST binding, 635 nm fluorescence, higher = more signal
[6] = target: Fibroblast growth factor 2 (Homo sapiens) (UniProt P09038); test: FGF2 binders on small-molecule microarrays, primary screen, biochemical, small-molecule microarray, 635/667 nm fluorescence (AID 1133); conditions: small-molecule microarray binding, FGF2, fluorescence 635/667; higher = more signal
[7] = mitochondrial membrane potential change in A549 cells, profiling panel, cell-based, JC-1 fluorescence, basal, 24 h, 100 nL (AID 1138); conditions: higher = more signal;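 further: A549 lung adenocarcinoma cells under basal conditions with no added stimulus; test concentration not given here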
Lefty1 = Lefty1 binders on small-molecule microarrays, primary screen, biochemical, small-molecule microarray, 635/667 nm fluorescence (AID 1139); conditions: small-molecule microarray binding, fluorescence 635/667; higher = more signal
[8] = tested on: wheat germ agglutinin (Triticum aestivum), Alexa647-labelled; test: wheat germ agglutinin binders on compound microarrays, profiling panel, artefact control for SMM control-protein annotation, biochemical, small-molecule microarray, 635/667 nm fluorescence (AID 1140); conditions: WGA-A647 binding, 635 nm fluorescence, higher = more signal;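 further: score merges 667 nm feature emission with signal to noise over triplicate slides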
[9] = target: Luciferin 4-monooxygenase (Photinus pyralis) (UniProt P08659); test: firefly luciferase enzyme inhibitors, primary screen, biochemical, luminescence, purified enzyme, 2006 set (AID 1141); conditions: SteadyGlo luminescence, 30 min, higher = more signal, called active from +8 up or from −8 down;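 further: cell-free assay with purified firefly luciferase at 100 ng per well in PBS; test concentration not given here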
Luciferin 4-monooxygenase (Photinus pyralis), sequence (P08659 whole entry, looked up): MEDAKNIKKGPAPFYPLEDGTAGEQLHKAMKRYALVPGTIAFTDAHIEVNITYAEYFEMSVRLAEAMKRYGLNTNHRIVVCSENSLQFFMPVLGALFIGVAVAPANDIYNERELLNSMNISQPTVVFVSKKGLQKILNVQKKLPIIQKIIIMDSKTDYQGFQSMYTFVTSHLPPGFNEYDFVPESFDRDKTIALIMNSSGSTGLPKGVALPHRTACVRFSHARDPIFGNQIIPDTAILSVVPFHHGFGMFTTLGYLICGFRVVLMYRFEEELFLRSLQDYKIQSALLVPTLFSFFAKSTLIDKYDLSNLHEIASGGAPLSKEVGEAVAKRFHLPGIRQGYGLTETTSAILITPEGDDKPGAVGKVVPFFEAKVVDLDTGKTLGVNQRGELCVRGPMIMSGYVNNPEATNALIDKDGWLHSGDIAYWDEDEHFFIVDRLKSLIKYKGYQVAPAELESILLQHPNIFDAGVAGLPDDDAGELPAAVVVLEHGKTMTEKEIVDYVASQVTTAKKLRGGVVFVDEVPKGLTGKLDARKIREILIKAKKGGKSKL

Fibroblast growth factor 2 (Homo sapiens), sequence (P09038 whole entry, looked up): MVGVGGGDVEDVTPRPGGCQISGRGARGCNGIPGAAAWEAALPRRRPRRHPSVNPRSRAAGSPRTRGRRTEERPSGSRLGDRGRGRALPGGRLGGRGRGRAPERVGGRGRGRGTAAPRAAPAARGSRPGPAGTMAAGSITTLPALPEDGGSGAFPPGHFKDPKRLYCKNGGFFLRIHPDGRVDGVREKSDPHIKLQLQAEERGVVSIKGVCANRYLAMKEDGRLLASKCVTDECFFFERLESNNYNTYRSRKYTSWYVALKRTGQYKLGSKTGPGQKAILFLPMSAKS
Follistatin (Homo sapiens), sequence (P19883 whole entry, looked up): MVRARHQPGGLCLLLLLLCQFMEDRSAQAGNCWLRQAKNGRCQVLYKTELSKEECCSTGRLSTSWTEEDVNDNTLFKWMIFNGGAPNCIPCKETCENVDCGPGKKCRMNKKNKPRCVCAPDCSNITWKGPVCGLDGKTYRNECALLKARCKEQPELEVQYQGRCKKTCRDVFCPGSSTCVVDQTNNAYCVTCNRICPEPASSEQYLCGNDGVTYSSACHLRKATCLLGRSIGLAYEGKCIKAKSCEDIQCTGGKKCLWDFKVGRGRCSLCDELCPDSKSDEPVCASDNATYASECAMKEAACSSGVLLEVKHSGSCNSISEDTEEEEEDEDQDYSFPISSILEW
Focal adhesion kinase 1 (Homo sapiens), sequence (Q05397 whole entry, looked up): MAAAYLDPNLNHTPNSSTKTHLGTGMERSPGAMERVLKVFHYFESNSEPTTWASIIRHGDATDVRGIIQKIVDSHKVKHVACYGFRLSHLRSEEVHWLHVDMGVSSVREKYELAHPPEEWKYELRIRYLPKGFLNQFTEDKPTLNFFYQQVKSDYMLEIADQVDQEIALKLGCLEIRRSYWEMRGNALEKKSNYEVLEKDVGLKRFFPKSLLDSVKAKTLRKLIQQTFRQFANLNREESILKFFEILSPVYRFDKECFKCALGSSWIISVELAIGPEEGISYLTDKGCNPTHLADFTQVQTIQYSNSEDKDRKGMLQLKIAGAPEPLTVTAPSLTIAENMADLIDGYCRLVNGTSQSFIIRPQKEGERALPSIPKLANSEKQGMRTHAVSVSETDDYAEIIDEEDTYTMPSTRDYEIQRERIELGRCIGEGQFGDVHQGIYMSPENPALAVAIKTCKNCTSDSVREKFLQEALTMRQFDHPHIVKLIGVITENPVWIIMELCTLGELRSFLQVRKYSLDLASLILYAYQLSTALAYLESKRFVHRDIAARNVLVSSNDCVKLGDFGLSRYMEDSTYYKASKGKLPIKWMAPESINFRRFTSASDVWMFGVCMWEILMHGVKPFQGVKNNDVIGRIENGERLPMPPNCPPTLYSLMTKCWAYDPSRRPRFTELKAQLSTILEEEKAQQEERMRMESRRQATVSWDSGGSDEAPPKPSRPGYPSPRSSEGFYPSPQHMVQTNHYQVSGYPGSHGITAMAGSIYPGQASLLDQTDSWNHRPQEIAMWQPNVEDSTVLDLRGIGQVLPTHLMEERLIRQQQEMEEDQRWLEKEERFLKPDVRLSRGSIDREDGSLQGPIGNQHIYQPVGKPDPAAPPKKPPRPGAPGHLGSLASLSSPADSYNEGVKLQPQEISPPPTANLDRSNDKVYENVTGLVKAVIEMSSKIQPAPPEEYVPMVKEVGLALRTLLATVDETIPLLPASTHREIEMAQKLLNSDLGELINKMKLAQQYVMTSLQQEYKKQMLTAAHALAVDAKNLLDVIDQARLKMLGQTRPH

SMILES | composite z-score [1] | composite z-score [2] | composite z-score [3] | composite z-score [4] | composite z-score [5] | composite z-score [6] | z-score [7] | composite z-score (Lefty1) | composite z-score [8] | z-score [9]
COc1ccc(NN2C(C(O)c3ccc(OC)c(OCc4ccccc4)c3)C=CC3C(=O)N(C4CCCCC4)C(=O)C32)cc1 (stereo not given) | 0.867 | 1.21 | 0.625 | 1.01 | 1.29 | 0.0862 | 0.492 | 0.461 | 0.571 | 1.16 (inactive)
COC(=O)c1c(CC[C@@H](CO)NC(=O)N[C@@H](Cc2ccccc2)Cn2cc(C3(O)CCCCC3)nn2)oc(C(C)=O)c1C(=O)OC | 1.37 | 0.868 | 0.0673 | 0.307 | 0.691 | 0.957 | -0.941 | 1.31 | -0.267 | 0.896 (inactive)
O=C1OCC=C[C@H]2OC34C=CCN(c5ccc(Cl)cc5)C(=O)[C@H]3N(CCCCCCO)C(=O)[C@@H]4[C@@H]12 (stereo not given in full) | 1.41 | -0.777 | -0.209 | -2.01 | -1.57 | -0.705 | 1.82 | -1.09 | -0.892 | -0.71 (inactive)
CC(C)C[C@@H]1NC(=O)[C@@H]2C[C@H](C(=O)NCCCCCC[N+](C)(C)C)[C@H](c3ccc(O)cc3)N2C1=O | 1.59 | 0.922 | 0.11 | 0.427 | 1.18 | 0.998 | -0.158 | 1.08 | 0.56 | 0.0519 (inactive)
C=C(COC)/C(=C/C[C@H](OC(=O)c1ccncc1)c1cccc(OCCO)c1)c1cc(C(=O)OC)ccc1OC | 0.844 | 1.1 | 0.381 | 0.317 | 0.127 | 0.245 | 1.48 | 0.819 | 0.0332 | -1.04 (inactive)
COCCOC(=O)N1C(=O)[C@@]2(c3cc(C#CCNC(N)=O)ccc31)[C@H](C(=O)N1CCN(c3ncccn3)CC1)[C@H]1C(=O)O[C@H](c3ccccc3)[C@H](c3ccccc3)N1[C@@H]2c1ccccc1OCCO | 1.24 | 1.07 | 0.261 | 0.797 | 1.37 | 0.406 | -1.55 | 0.889 | 0.749 | 1.05 (inactive)
Cc1c(NC(=O)CC#N)c(=O)n(-c2ccccc2)n1C | 0.514 | 0.469 | 0.616 | 0.134 | 0.116 | 0.291 | 0.385 | 0.645 | 0.114 | 0.551 (inactive)
COCCOC(=O)N1C(=O)[C@@]2(c3cc(C#CC4=CCCCC4)ccc31)[C@H](C(=O)NC[C@H](O)c1ccccc1)[C@H]1C(=O)O[C@H](c3ccccc3)[C@H](c3ccccc3)N1[C@@H]2c1ccc(O)cc1 | 0.0524 | 1.19 | 0.703 | 0.86 | 1.32 | 1.32 | -1.23 | 0.861 | 0.845 | -1.31 (inactive)
CC1CC/C=C\[C@H]2OC34C=CCN(Cc5ccccc5)C(=O)[C@H]3N(CCCCCO)C(=O)[C@@H]4C2C(=O)O1 (stereo not given in full) | 0.15 | -0.825 | 1.19 | -0.985 | -0.599 | -0.754 | 1.37 | -0.812 | -0.494 | -0.763 (inactive)
[N-]=[N+]=NCc1ccccc1C[C@]1(C(=O)O)N=C(c2ccc(OCCCO)cc2)O[C@H]1c1ccccc1CN=[N+]=[N-] | 1.25 | 1.03 | 0.378 | 1.02 | 0.879 | 0.157 | 0.0653 | -0.8 | 1.08 | -1.49 (inactive)
CCN(CC)c1ccc(N2CC=CC34O[C@@H]5/C=C\CCCOC(=O)C5[C@H]3C(=O)N(C(CO)C(C)C)[C@@H]4C2=O)cc1 (stereo not given in full) | 1.02 | -1.04 | 0.409 | -1.1 | -0.45 | -0.593 | 0.8 | -0.217 | -0.615 | -0.557 (inactive)
O=C1OCC=C[C@H]2OC34C=CCN(c5ccc6ccccc6c5)C(=O)[C@H]3N(CCCO)C(=O)[C@@H]4[C@@H]12 (stereo not given in full) | -0.349 | -0.92 | -0.409 | -0.669 | 0.0786 | -0.989 | -0.506 | -0.11 | -0.645 | -0.18 (inactive)
COC(=O)c1ccc(C(O)C2C=CC3C(=O)N(C)C(=O)C3N2NC(=O)OC(C)(C)C)o1 (stereo not given) | 0.882 | 1.06 | 0.329 | 0.63 | 0.419 | 0.624 | -0.414 | 0.0239 | 0.436 | -0.965 (inactive)
C=CCC(OC(C)=O)[C@@H]1[C@@H](N(Cc2ccc(-c3cccc(C(F)(F)F)c3)o2)C(=O)c2ccc(C)cc2)c2cc(OCCCO)ccc2N1C(=O)c1ccc(-c2ccccc2)cc1 (stereo not given in full) | -0.488 | -0.626 | 0.134 | -0.238 | 0.65 | 0.0875 | 2.31 | 0.899 | 0.639 | -1.4 (inactive)
COc1ccccc1CN1C(=O)c2ccccc2[C@@H](C(=O)NCCN2CCOCC2)[C@@H]1c1ccc(CO)cc1 | -0.355 | 0.789 | -0.444 | 0.234 | 0.912 | 1.26 | 0.708 | -0.0327 | 0.285 | 0.706 (inactive)
CC(=O)NCCCC[C@@H]1NC(=O)[C@@H]2C[C@H](C(=O)NCCCCCCNC(=O)CS)[C@H](c3ccc(O)cc3)N2C1=O | 3.39 | 0.964 | 0.208 | 0.224 | 0.304 | 0.104 | -0.177 | 0.236 | 0.418 | -0.557 (inactive)
N#Cc1ccc(NN2C(C(O)c3cccs3)C=CC3C(=O)N(c4ccccc4)C(=O)C32)cc1 (stereo not given) | -0.272 | 0.685 | 0.421 | 0.71 | 0.556 | -0.216 | 0.989 | -0.257 | 0.578 | -0.589 (inactive)

SMILES | composite z-score [1] | composite z-score [2] | composite z-score [3] | composite z-score [4] | composite z-score [5] | composite z-score [6] | z-score [7] | composite z-score (Lefty1) | composite z-score [8] | z-score [9]
COc1ccc(C#Cc2ccc3c(c2)[C@]2(C(=O)N3)[C@H](C(=O)NC[C@H](O)c3ccccc3)[C@H]3C(=O)O[C@H](c4ccccc4)[C@H](c4ccccc4)N3[C@@H]2c2ccccc2OCCO)cc1 | 1.05 | 1.19 | 0.686 | 0.844 | 1.09 | 0.604 | -1.79 | 1.42 | 0.855 | -0.361 (inactive)
COc1cc(C(O)C2C=CC3C(=O)N(c4ccccc4)C(=O)C3N2Nc2ccc(C#N)cc2)cc(OC)c1OC (stereo not given) | 2.58 | 1.31 | 1.04 | 1.11 | 1.02 | 0.0977 | 0.142 | -0.0667 | 1.51 | 0.282 (inactive)
NCCCCCNC(=O)[C@H]1C[C@H]2C(=O)NCC(=O)N2[C@H]1c1cccc(OCCO)c1 | 0.524 | 0.817 | 0.369 | 0.909 | 1.26 | 1.08 | 0.431 | 1.5 | 0.739 | 0.199 (inactive)
CC(C)C(=C=CC[C@H](O)c1ccccc1OCCO)C[C@H](O)c1ccccn1 | 1.93 | 0.958 | 0.344 | 0.207 | 0.476 | 0.857 | 0.453 | 0.649 | 1.33 | -0.88 (inactive)
CCCC[C@H]1OB(O)C[C@H]2C1=C(C)C[C@H]1C(=O)N(Cc3ccccc3)C(=O)[C@H]12 | 0.201 | 0.366 | 0.553 | 0.311 | 0.797 | 1.26 | 0.625 | 0.63 | -0.144 | -1.15 (inactive)
COC(=O)[C@@]1(Cc2ccccc2)[C@H]2c3cc(C(=O)N4CCCC4)n(Cc4ccc(C)o4)c3C[C@H]2CN1C(=O)c1ccccc1 | 0.195 | 1.22 | 0.752 | -0.809 | -0.0668 | -0.675 | 0.337 | -0.0201 | 1.18 | -2.68 (inactive)
CC(C)C(O)C1C=CC2C(=O)N(c3ccccc3)C(=O)C2N1Nc1ccc(C#N)cc1 (stereo not given) | 1.68 | 1.14 | 0.0162 | 1.01 | 0.97 | 0.598 | 0.192 | -0.265 | 1.12 | -0.555 (inactive)
COc1ccc(CCN2C(=O)[C@@]3(Cc4ccccc42)c2ccccc2C(=O)N(Cc2ccccc2Cl)[C@H]3c2ccc(CO)cc2)cc1 | -1.74 | -1.3 | -0.657 | -0.953 | -1.1 | -0.157 | -0.599 | -1.17 | -0.0043 | -0.822 (inactive)
CC(C)C(=C=CC[C@@H](O)c1ccccc1OCCO)C[C@@H](O)c1ccccn1 | -0.131 | 0.647 | 1.02 | 0.694 | 0.6 | 0.566 | 1.43 | 0.811 | 0.21 | -0.623 (inactive)
C[N+](C)(C)CCCCCCNC(=O)[C@H]1C[C@H]2C(=O)N3CCC[C@H]3C(=O)N2[C@H]1c1ccc(O)cc1 | -0.167 | 0.0132 | -0.166 | -0.876 | 1.14 | 0.693 | -1.39 | 1.12 | -0.411 | 0.908 (inactive)
O=C1O[C@@H](c2ccccc2)[C@@H](c2ccccc2)N2[C@@H](c3ccc(OCCO)cc3)[C@]3(C(=O)Nc4ccccc43)[C@@H](C(=O)Nc3nc4ccccc4s3)[C@H]12 | 2.11 | 1.26 | 0.645 | 1 | 1.21 | 0.79 | -2.13 | 1.28 | 0.958 | -9.09 (active)
COCCOC(=O)N1C(=O)[C@@]2(c3cc(C#CCCO)ccc31)[C@H](c1ccc(O)cc1)N1[C@H](c3ccccc3)[C@H](c3ccccc3)OC(=O)[C@H]1[C@@H]2C(N)=O | 3.05 | 0.215 | 0.0329 | 0.19 | 0.931 | 0.347 | -0.444 | 0.296 | 0.0204 | 0.028 (inactive)
COCCOC(=O)N1C(=O)[C@@]2(c3ccccc31)[C@H](c1ccc(O)cc1)N1[C@H](c3ccccc3)[C@H](c3ccccc3)OC(=O)[C@H]1[C@@H]2C(=O)N1CCc2cc(OC)c(OC)cc2C1 | 1.7 | 0.848 | 0.341 | 0.107 | 1.35 | 1.85 | 0.355 | 1.14 | 0.216 | -0.704 (inactive)
CC(=O)Nc1cc(Br)ccc1C(=O)O | 0.0952 | 0.747 | -0.0817 | 0.805 | 0.0564 | -0.129 | 0.204 | -0.0658 | 0.625 | -0.592 (inactive)
CC(C)N1C(=O)c2ccccc2[C@@H](C(=O)NCCCN(C)C)[C@@H]1c1ccc(CO)cc1 | 0.0674 | -0.163 | 1.13 | -0.305 | -0.631 | -0.521 | -0.864 | -1.12 | 0.705 | 0.571 (inactive)
C=CCNC(=O)[C@@H]1[C@H]2C(=O)O[C@H](c3ccccc3)[C@H](c3ccccc3)N2[C@H](c2ccc(O)cc2)[C@@]12C(=O)N(C(=O)OCCOC)c1ccccc12 | 1.92 | 1.21 | 0.419 | 0.945 | 0.714 | -0.145 | -0.595 | 0.522 | 0.795 | -0.355 (inactive)
